Reference: PubChem BioAssay (Tox21)
Records with an inconclusive call do not appear. Calls of active or inactive are those of the source. Unless noted, the call rests on the fitted dose curve; in most records, active means well fitted curve in the direction sought with a large enough effect in the repeat runs; inconclusive means weak or mixed curves; inactive means no such curve, though single readings can be large; an effect the other way counts as inactive or inconclusive.

What was measured:
[1] = target: Thyrotropin-releasing hormone receptor (Homo sapiens) (UniProt P34981); assay: qHTS assay to identify small molecule agonists of the thyrotropin-releasing hormone receptor (TRHR) signaling pathway (AID 1346891; calls by dose curve; further: series mostly up to about 58 µM)
Chain of Thyrotropin-releasing hormone receptor (Homo sapiens) (P34981 whole entry, looked up): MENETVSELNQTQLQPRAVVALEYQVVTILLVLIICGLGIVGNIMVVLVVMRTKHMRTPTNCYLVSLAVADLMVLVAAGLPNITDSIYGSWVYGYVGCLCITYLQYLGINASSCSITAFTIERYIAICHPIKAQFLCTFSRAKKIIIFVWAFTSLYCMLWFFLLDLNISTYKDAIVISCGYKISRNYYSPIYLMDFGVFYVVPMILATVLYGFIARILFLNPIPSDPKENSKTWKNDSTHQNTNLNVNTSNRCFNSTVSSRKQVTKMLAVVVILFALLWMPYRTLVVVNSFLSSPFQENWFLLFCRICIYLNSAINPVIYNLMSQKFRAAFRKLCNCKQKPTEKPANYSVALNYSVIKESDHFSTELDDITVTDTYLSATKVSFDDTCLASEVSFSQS
Procedure, shortened: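 Screening of agonists relied on calcium signalling in HEK293 cells expressing human TRHR: dye loading 2 h at 37 °C preceded compound addition and a 3-min fluorescence time course.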

[2] = Human pregnane X receptor (PXR) small molecule agonists, qHTS cell viability counter screen (AID 1346977); further: nearly all actives have a fitted effect of over 50% in size
Procedure, shortened: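 Tox21 qHTS format; PXR-Luc HepG2, 2,000/well, charcoal-stripped FBS 5%. Cpd exposure 24hr. Read: CellTiter-Fluor fluorescence, multiplexed with luciferase.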

[3] = Caspase-3/7 induction in HepG2 cells by small molecules, qHTS assay (AID 1346978); further: nearly all actives have a fitted effect of over 15% in size
Procedure, shortened: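 Wild-type HepG2 cells, 2,000/well, settled 5 hr at 37 C and 5% CO2, then compound-treated for 17 hr; caspase-3/7 activity read by luminescent Caspase-Glo 3/7 after 30 min at room temperature.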

[4] = Caspase-3/7 induction in CHO-K1 cells by small molecules, qHTS cell viability counter screen (AID 1346979); further: nearly all actives have a fitted effect of over 35% in size
Procedure, shortened: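 CellTiter-Fluor viability check, qHTS format: wild-type CHO-K1, 16hr compound treatment, 1hr reagent incubation, fluorescence read.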

[5] = Caspase-3/7 induction in CHO-K1 cells by small molecules, qHTS assay (AID 1346980); further: nearly all actives have a fitted effect of over 15% in size
Procedure, shortened: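 Wild-type CHO-K1 cells exposed to compounds for 17hr at 37 C, 5% CO2. Caspase-3/7 activity then measured by Caspase-Glo 3/7 luminescence after 30min at room temperature.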

[6] = Caspase-3/7 induction in HepG2 cells by small molecules, qHTS cell viability counter screen (AID 1346981); further: series mostly up to about 92 µM; nearly all actives have a fitted effect of over 30% in size
Procedure, shortened: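 Fluorescence read-out of live-cell protease activity (CellTiter-Fluor) after 1 hr with reagent. This was measured in the same wells as the caspase-3/7 luminescence, on HepG2 cells exposed to DMSO-dissolved compounds for 16 hr at 37 C.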

[7] = target: Nuclear receptor subfamily 1 group I member 2 (Homo sapiens) (UniProt O75469); assay: Human pregnane X receptor (PXR) small molecule agonists, qHTS assay (AID 1346982); further: nearly all actives have a fitted effect of over 35% in size; further: potency means the concentration at half of the fitted maximal effect
Chain of Nuclear receptor subfamily 1 group I member 2 (Homo sapiens) (O75469 whole entry, looked up): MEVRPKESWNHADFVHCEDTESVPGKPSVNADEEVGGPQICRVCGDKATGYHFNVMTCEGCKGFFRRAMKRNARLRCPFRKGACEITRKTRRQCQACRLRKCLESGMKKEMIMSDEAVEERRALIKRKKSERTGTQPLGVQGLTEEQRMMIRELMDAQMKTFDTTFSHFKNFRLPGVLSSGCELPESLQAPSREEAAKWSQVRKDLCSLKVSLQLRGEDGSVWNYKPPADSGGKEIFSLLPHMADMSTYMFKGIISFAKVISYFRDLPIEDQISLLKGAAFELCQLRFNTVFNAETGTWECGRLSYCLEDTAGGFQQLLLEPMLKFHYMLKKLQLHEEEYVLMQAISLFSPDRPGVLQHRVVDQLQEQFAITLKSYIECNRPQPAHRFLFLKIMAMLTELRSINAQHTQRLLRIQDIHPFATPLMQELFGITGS
Procedure, shortened: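 HepG2 PXR-Luc reporter line, 5% charcoal-stripped FBS; 5 hr pre-incubation, compound (DMSO) 24 hr at 37 C/5% CO2; ONE-Glo 30 min RT; luminescence read-out.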

[8] = target: Nuclear receptor subfamily 1 group I member 2 (Rattus norvegicus) (UniProt Q9R1A7); assay: Rat pregnane X receptor (rPXR) activation by small molecules, qHTS assay (AID 1346983); conditions: rPXR luciferase reporter cells, One-Glo luminescence, 24 h; max activation: hits give high values; further: nearly all actives have a fitted effect of over 20% in size; further: potency means the concentration at half of the fitted maximal effect
Chain of Nuclear receptor subfamily 1 group I member 2 (Rattus norvegicus) (Q9R1A7 whole entry, looked up): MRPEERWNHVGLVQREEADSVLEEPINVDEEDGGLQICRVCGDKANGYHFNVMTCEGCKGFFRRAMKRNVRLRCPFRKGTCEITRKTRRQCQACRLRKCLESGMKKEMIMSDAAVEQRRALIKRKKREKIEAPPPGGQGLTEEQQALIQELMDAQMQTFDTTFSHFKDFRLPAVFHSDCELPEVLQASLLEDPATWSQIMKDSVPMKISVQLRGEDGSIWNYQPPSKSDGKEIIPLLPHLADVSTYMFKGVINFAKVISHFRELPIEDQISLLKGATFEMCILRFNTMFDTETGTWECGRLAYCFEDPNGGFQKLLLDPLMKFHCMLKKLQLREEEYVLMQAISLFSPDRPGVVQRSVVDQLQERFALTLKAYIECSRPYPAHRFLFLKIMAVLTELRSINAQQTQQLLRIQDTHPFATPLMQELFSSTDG
Procedure, shortened: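 Cell-based rPXR activation assay: rPXR cells, 2,000 per well, rested 5hr at 37 C, then exposed to compounds in DMSO for 24 hr at 37 C. Luciferase activity read by One-Glo luminescence after 30 min at room temperature.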

[9] = target: Nuclear receptor subfamily 1 group I member 2 (Homo sapiens) (UniProt O75469); assay: CYP3A4 induction through human pregnane X receptor (PXR) by small molecules, qHTS assay (AID 1346984); further: nearly all actives have a fitted effect of over 40% in size; further: potency means the concentration at half of the fitted maximal effect
Procedure, shortened: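 HepG2-derived DPX-2 line carrying PXR plus a CYP3A4-promoter luciferase reporter; cells plated 5 hr, compound-exposed 24 hr at 37C. CYP3A4 activity probed with 3uM (final) Luciferin-IPA for 3hr, then luciferase read after One-Glo.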

[10] = target: Nuclear receptor subfamily 1 group I member 2 (Homo sapiens) (UniProt O75469); assay: Human pregnane X receptor (PXR) activation by small molecules, qHTS assay (AID 1346985); further: nearly all actives have a fitted effect of over 40% in size
Procedure, shortened: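 DPX-2 cells (HepG2 co-transfected with a PXR response element and a CYP3A4-promoter luciferase construct) were seeded at 2,000 per well, rested 5 hr at 37C, then exposed to DMSO-dissolved compounds for 24 hr. Activation was read as luciferase luminescence.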

[11] = target: Cytochrome P450 2D6 (Homo sapiens) (UniProt P10635); assay: Cytochrome P450 Family 2 Subfamily D Member 6 (CYP2D6) small molecule antagonists: luciferase reporter qHTS assay (AID 1671196); further: nearly all actives have a fitted effect of over 50% in size; further: potency means the concentration at half of the fitted maximal effect
Chain of Cytochrome P450 2D6 (Homo sapiens) (P10635 whole entry, looked up): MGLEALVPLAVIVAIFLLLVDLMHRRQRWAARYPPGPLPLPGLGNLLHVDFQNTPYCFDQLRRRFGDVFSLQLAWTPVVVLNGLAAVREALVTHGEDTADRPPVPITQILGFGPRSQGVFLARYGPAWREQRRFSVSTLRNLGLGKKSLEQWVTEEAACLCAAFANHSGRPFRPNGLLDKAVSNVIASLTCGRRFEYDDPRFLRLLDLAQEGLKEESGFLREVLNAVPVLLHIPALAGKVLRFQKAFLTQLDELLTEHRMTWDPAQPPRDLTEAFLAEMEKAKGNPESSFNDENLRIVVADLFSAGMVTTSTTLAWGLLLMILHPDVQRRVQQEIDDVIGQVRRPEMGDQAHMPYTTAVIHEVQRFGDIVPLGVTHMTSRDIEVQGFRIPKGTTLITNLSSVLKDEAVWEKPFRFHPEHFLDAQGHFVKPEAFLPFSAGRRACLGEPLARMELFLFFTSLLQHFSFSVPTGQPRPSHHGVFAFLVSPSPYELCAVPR
Procedure, shortened: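 Luminogenic proluciferin substrate, CYP2D6 enzyme; 10 min RT preincubation with compound, NADPH regeneration system added, 1 h RT. Stop/detection reagent, 20 min RT, luminescence read (RLU). Signal proportional to CYP activity.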

[12] = target: Cytochrome P450 2C19 (Homo sapiens) (UniProt P33261); assay: Cytochrome P450 Family 2 Subfamily C Member 19 (CYP2C19) small molecule antagonists: luciferase reporter qHTS assay (AID 1671197); further: nearly all actives have a fitted effect of over 65% in size; further: potency means the concentration at half of the fitted maximal effect
Chain of Cytochrome P450 2C19 (Homo sapiens) (P33261 whole entry, looked up): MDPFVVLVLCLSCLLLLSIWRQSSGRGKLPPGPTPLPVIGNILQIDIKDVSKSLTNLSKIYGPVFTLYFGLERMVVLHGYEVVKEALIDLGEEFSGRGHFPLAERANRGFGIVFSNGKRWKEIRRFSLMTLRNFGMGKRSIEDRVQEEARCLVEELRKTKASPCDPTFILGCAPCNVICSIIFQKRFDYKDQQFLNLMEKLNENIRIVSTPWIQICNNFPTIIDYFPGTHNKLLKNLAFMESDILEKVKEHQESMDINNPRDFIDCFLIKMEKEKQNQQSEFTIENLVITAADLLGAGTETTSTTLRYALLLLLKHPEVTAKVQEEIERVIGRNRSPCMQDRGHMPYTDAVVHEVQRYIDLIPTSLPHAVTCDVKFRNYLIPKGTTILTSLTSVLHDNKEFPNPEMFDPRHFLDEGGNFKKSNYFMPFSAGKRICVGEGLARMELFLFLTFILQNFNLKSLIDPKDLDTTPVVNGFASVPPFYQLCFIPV
Procedure, shortened: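 Luminescent readout of CYP2C19 activity: luciferin product detected 20 min after adding detection reagent. Before that, compound and enzyme-substrate mix preincubated 10 min at room temperature; NADPH-regenerating system started a 1 h, 37C reaction. Ketoconazole as positive control.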

[13] = target: Cytochrome P450 2C9 (Homo sapiens) (UniProt P11712); assay: Cytochrome P450 Family 2 Subfamily C Member 9 (CYP2C9) small molecule antagonists: luciferase reporter qHTS assay (AID 1671198); further: nearly all actives have a fitted effect of over 50% in size; further: potency means the concentration at half of the fitted maximal effect
Chain of Cytochrome P450 2C9 (Homo sapiens) (P11712 whole entry, looked up): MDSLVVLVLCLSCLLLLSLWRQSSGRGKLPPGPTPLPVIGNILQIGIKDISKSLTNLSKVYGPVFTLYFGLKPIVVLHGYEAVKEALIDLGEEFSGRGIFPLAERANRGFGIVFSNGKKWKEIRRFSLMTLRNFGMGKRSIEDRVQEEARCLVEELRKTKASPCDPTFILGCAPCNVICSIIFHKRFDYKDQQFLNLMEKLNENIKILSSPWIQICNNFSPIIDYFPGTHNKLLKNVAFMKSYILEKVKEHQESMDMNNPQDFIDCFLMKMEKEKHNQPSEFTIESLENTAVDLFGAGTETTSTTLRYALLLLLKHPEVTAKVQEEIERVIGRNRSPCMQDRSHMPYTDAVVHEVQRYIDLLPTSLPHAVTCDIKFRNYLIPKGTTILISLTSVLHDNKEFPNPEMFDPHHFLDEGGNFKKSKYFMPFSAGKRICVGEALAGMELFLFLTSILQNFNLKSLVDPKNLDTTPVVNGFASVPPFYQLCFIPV
Procedure, shortened: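 P450-Glo proluciferin substrate with CYP2C9 enzyme; 10 min RT preincubation, then NADPH regeneration 1 h at 37C; luciferin detection reagent 20 min RT, luminescence in relative luminescence units.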

[14] = target: Cytochrome P450 1A2 (Homo sapiens) (UniProt P05177); assay: Cytochrome P450 Family 1 Subfamily A Member 2 (CYP1A2) small molecule antagonists: luciferase reporter qHTS assay (AID 1671199); further: nearly all actives have a fitted effect of over 50% in size; further: potency means the concentration at half of the fitted maximal effect
Chain of Cytochrome P450 1A2 (Homo sapiens) (P05177 whole entry, looked up): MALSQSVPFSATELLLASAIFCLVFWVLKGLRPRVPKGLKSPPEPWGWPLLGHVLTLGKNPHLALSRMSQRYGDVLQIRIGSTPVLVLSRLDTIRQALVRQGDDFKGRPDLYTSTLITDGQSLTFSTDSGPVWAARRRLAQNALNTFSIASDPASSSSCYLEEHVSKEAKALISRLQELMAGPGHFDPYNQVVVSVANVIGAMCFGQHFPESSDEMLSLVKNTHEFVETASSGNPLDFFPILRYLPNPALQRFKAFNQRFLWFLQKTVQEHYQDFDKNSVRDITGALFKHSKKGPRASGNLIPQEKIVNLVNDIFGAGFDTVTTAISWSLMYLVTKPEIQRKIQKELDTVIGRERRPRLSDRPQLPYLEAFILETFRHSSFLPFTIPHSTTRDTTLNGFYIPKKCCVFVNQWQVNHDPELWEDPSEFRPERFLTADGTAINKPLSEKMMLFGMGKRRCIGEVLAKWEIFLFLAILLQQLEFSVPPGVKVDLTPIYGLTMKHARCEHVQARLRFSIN
Procedure, shortened: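 Luminescence readout (relative luminescence units) after luciferin detection reagent, 20 min RT. Preceded by 1 h room-temperature CYP1A2 reaction with NADPH regeneration solution following 10 min compound preincubation with enzyme and proluciferin substrate. Furafylline positive control.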

[15] = target: Voltage-gated inwardly rectifying potassium channel KCNH2 (Homo sapiens) (UniProt Q12809); assay: Human Ether-a-go-go-Related Gene (hERG) channel small molecule antagonists: fluorescence cell-based qHTS assay (AID 1671200)
Chain of Voltage-gated inwardly rectifying potassium channel KCNH2 (Homo sapiens) (Q12809 whole entry, looked up): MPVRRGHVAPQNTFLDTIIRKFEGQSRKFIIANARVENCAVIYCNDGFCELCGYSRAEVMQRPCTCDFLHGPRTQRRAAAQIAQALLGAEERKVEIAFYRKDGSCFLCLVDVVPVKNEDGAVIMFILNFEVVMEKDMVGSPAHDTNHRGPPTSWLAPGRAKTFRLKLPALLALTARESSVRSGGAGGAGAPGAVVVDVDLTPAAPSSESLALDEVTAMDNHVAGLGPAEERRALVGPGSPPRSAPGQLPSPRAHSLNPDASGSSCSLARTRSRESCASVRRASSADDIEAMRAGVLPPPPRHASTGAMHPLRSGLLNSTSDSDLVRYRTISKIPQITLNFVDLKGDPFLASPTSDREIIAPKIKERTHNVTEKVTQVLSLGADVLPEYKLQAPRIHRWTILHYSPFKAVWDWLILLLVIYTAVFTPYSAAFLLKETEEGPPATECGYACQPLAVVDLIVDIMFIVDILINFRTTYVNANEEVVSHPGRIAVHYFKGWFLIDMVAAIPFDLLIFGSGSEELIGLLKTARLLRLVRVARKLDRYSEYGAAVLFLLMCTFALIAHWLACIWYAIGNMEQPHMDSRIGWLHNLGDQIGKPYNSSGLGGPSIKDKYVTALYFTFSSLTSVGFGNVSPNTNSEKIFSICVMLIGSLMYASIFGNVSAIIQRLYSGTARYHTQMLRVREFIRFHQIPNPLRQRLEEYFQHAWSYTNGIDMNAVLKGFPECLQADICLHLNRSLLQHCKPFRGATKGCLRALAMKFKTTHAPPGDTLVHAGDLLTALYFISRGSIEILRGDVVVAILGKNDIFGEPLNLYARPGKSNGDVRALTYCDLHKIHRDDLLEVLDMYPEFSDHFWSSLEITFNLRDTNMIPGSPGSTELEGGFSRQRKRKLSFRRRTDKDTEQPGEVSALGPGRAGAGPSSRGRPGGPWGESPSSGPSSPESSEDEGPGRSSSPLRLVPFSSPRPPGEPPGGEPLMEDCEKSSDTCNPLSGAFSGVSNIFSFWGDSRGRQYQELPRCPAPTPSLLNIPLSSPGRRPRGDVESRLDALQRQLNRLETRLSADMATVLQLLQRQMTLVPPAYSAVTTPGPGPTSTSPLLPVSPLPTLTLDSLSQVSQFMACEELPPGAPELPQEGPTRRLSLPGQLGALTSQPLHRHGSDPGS
Procedure, shortened: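 Kinetic two-minute fluorescence traces, sampled at 1 s, were collected following thallium stimulus of U2OS cells (1000 per well) that had been cultured overnight at 37 C and loaded with FluxOR II.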

[16] = target: Cytochrome P450 3A4 (Homo sapiens) (UniProt P08684); assay: Cytochrome P450 Family 3 Subfamily A Member 4 (CYP3A4) small molecule antagonists: luciferase reporter qHTS assay (AID 1671201); further: nearly all actives have a fitted effect of over 50% in size; further: potency means the concentration at half of the fitted maximal effect
Chain of Cytochrome P450 3A4 (Homo sapiens) (P08684 whole entry, looked up): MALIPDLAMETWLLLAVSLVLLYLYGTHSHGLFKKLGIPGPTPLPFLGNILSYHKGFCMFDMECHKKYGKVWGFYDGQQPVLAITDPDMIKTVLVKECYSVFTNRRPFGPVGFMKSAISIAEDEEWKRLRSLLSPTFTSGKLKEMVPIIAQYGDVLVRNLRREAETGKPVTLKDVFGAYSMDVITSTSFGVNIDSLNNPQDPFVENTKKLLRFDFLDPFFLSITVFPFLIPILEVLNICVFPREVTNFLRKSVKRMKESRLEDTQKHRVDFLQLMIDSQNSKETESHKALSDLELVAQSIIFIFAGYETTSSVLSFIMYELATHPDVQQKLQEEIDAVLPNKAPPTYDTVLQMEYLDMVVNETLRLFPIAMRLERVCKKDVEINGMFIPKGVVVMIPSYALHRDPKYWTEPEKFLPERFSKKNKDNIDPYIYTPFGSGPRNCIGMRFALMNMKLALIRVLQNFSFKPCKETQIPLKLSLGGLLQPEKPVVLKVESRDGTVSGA
Procedure, shortened: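 Proluciferin-to-luciferin conversion by CYP3A4, NADPH-regenerated, 1 h RT; luminescence read as RLU. Ketoconazole as control.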
On the % scale 0 is the no-effect control and ±100 the full control effect.

Nc1nccs1
inactive: Potency [1] | Potency [2] | Potency [3] | Potency [4] | outcome [5] | Potency [6] | Potency [7] | max activation [8] -2.81% | Potency [9] | Potency [10] | Potency [12] | Potency [13] | Potency [14] | Potency [15] | Potency [16]
active: Potency [11] 31.7 µM

CC(C)=CC=O
inactive: Potency [1] | Potency [2] | Potency [3] | Potency [4] | outcome [5] | Potency [6] | Potency [7] | Potency [11] | Potency [12] | Potency [13] | Potency [15] | Potency [16]

CCOC(=O)c1ccccc1C
inactive: Potency [1] | Potency [2] | Potency [3] | Potency [4] | outcome [5] | Potency [6] | Potency [7] | Potency [11] | Potency [12] | Potency [15] | Potency [16]

O=C(C(=O)c1ccccc1)c1ccccc1
active: Potency [11] 31.6 µM | Potency [12] 8.9 µM | Potency [14] 11.2 µM
inactive: Potency [1] | Potency [2] | Potency [3] | Potency [4] | outcome [5] | Potency [6] | Potency [7] | Potency [13] | Potency [15] | Potency [16]

CCC(C)(O)CCC=C(C)C (stereo unspecified)
inactive: Potency [1] | Potency [2] | Potency [3] | Potency [4] | outcome [5] | Potency [6] | Potency [7] | Potency [11] | Potency [13] | Potency [14] | Potency [15] | Potency [16]

C=CC(=O)NCOCC(C)C
inactive: Potency [1] | Potency [2] | Potency [3] | Potency [4] | outcome [5] | Potency [6] | Potency [7] | Potency [11] | Potency [12] | Potency [13] | Potency [15] | Potency [16]

Cc1ccnc2ccccc12
inactive: Potency [1] | Potency [2] | Potency [3] | Potency [4] | outcome [5] | Potency [6] | Potency [7] | Potency [12] | Potency [13] | Potency [15] | Potency [16]

Cc1ccc(/C=N/n2c(-c3ccccc3)csc2=S)cc1
inactive: Potency [1] | Potency [2] | Potency [3] | outcome [5] | Potency [6] | Potency [11] | Potency [15]
active: Potency [7] 23.7 µM | Potency [12] 8.71 µM | Potency [13] 6.92 µM | Potency [14] 7.76 µM

CO[Si](C)(OC)OC
inactive: Potency [1] | Potency [2] | Potency [3] | Potency [4] | Potency [6] | Potency [7] | Potency [11] | Potency [12] | Potency [13] | Potency [15]
active: Potency [16] 4.91 µM

O=C(O)c1snc(Cl)c1Cl
inactive: Potency [1] | Potency [2] | Potency [3] | Potency [4] | outcome [5] | Potency [6] | Potency [7] | Potency [11] | Potency [15] | Potency [16]

COC(OC)(C(=O)c1ccccc1)c1ccccc1
inactive: Potency [1] | Potency [2] | Potency [3] | Potency [4] | outcome [5] | Potency [6] | Potency [14] | Potency [15] | Potency [16]
active: Potency [7] 24.3 µM | Potency [12] 10 µM | Potency [13] 20 µM

NC(=O)Nc1ccc(Cl)c(Cl)c1
active: Potency [7] 48.4 µM | Potency [14] 8.91 µM
inactive: Potency [1] | Potency [2] | Potency [3] | Potency [4] | outcome [5] | Potency [6] | Potency [15] | Potency [16]

O=S(=O)(c1ccccc1)c1ccc(Cl)cc1
active: Potency [7] 30.6 µM | Potency [12] 3.99 µM | Potency [14] 44.8 µM
inactive: Potency [1] | Potency [2] | Potency [3] | Potency [4] | outcome [5] | Potency [6] | Potency [13] | Potency [15] | Potency [16]

CC1(C)O[C@@H]2C[C@H]3[C@@H]4CCC5=CC(=O)C=C[C@]5(C)[C@H]4[C@@H](O)C[C@]3(C)[C@]2(C(=O)CO)O1
inactive: Potency [1] | Potency [2] | Potency [3] | Potency [4] | outcome [5] | Potency [6] | Potency [12] | Potency [14] | Potency [15]
active: Potency [8] 8.91 µM | Potency [9] 1.58 µM | Potency [11] 38.9 µM | Potency [16] 3.47 µM

CC(Cl)C(Cl)Cl (stereo unspecified)
active: Potency [12] 31.2 µM
inactive: Potency [1] | Potency [2] | Potency [3] | Potency [4] | outcome [5] | Potency [6] | Potency [7] | Potency [15] | Potency [16]

CCCCCCOC(=O)C(C)C
inactive: Potency [1] | Potency [2] | Potency [3] | Potency [4] | outcome [5] | Potency [6] | Potency [7] | Potency [13] | Potency [15] | Potency [16]

O=C(O)c1ccccc1NCCc1ccccc1
inactive: Potency [1] | Potency [2] | Potency [3] | Potency [4] | outcome [5] | Potency [6] | Potency [12] | Potency [15] | Potency [16]
active: Potency [7] 23.7 µM | Potency [13] 13.8 µM

Cc1cc(C(=C2C=CC(=Nc3ccc(S(=O)(=O)O)cc3S(=O)(=O)O)C=C2)c2ccc(Nc3ccc(S(=O)(=O)O)cc3)cc2)ccc1N
inactive: Potency [1] | Potency [2] | Potency [3] | Potency [4] | outcome [5] | Potency [7] | Potency [14] | Potency [15] | Potency [16]
